Mtb betalactam: beta-lactam sensitization of Mtb H37Rv, H37Rv; M. tuberculosis H37Rv growth with meropenem, percent inhibition; AID 434955, 2010; actives 0.27% (n = 330,000); inhibition, % at 25 µM; call rule not given here;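 also: growth measured after seven days incubation then overnight dye step; 0% = bacteria only wells and 100% = bacteria with antibiotic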
Mtb FBA inh: Mtb FBA enzyme inhibitors, primary screen, biochemical, fluorescence, strain H37Rv; purified M. tuberculosis FBA, fluorescence read-out; actives 2.3% (n = 360,000); AID 588726, 2011; Fructose-bisphosphate aldolase (Mycobacterium tuberculosis (strain ATCC 25618 / H37Rv)), …; inhibition, % at 1 µM; in the data active = inhibition above about 27%;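 also: 0% = vehicle and 100% = reference inhibitor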
Target sequence (P9WQA3 whole entry, looked up): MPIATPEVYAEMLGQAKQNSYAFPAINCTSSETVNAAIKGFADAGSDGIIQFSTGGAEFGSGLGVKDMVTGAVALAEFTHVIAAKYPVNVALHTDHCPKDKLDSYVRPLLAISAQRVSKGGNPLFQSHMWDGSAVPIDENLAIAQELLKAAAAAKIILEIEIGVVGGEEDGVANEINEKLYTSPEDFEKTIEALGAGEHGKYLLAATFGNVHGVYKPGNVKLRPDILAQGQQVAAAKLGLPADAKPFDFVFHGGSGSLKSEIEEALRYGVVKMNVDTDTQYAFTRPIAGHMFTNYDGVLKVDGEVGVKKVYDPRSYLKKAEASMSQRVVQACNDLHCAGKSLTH
MazF activator: activators of E. coli MazEF toxin-antitoxin RNase, primary screen, biochemical, fluorescence, uHTS; Endoribonuclease toxin MazF (Escherichia coli (strain K12)), P0AE70; FAM/BHQ RNA-DNA oligo cleavage fluorescence, 5 h; activation, % at 20 µM; actives 0.32% (n = 350,000); in the data active = activation above about 50%
Target sequence (P0AE70 whole entry, looked up): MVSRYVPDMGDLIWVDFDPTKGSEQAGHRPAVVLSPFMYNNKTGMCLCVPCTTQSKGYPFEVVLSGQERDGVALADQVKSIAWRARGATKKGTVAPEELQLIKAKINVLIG
GDH-TPI counter: GDH-TPI coupling enzyme inhibitors, primary screen, artefact control for M. tuberculosis FBA inhibitor project, biochemical, absorbance, full deck | AID 588335, 2011 | inhibition, % at 4.8 µM | actives 1.2% (n = 360,000) | GDH-TPI coupled enzyme counterscreen, NADH absorbance;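 also: 0% = DMSO wells and 100% = wells lacking the enzyme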
CCHF vOTU inh-1: CCHFV vOTU protease inhibitors, primary screen, biochemical, Pep-AMC substrate, fluorescence | actives 0.55% (n = 370,000) | AID 651958, 2012 | inhibition, % at 11.5 µM | Crimean-Congo hemorrhagic fever virus L polyprotein viral ovarian tumor (vOTU) protease …; also: 0% = vehicle wells with enzyme and 100% = no enzyme wells
CCHF vOTU inh-2: CCHFV vOTU protease inhibitors, confirmation, biochemical, Pep-AMC substrate, fluorescence; shares compounds with CCHF vOTU inh-1; Recombinant CCHFV vOTU; inhibition, % at 11.5 µM; actives 17% (n = 1,900); AID 686976, 2013
* = called active by the depositor; ? = inconclusive; · = not tested or not shown. This is a sample that favours compounds with a hit; in the whole collection about 4% have one here. Rule as the data show it, unless noted: active = inhibition above about 30%; inactive = the rest.

SMILES	Mtb betalactam	Mtb FBA inh	MazF activator	GDH-TPI counter	CCHF vOTU inh-1	CCHF vOTU inh-2
O=C1N=C(N2C=CC(=C3C=CNC=C3)C=C2)/C(=C/N=NC(=O)c2ccccc2)S1	3.3	-7.0	9.2	10.1	40.9*	-4.3
COC(=O)[C@]12CCCCC=C1N(Cc1ccc(Cl)cc1Cl)C(=O)[C@H](CC(=O)NCCCCc1ccccc1)C2	·	·	·	·	33.0*	-14.2
CCCc1ccc(-c2cc(NC(=O)Cc3c(C)[nH]c4ccccc34)ccc2N(C)c2cccnc2)cc1	·	·	·	·	39.5*	-2.8
Cc1c(P(=S)(c2ccccc2)c2ccccc2)[n+]2ccccc2n1C/C=C/c1ccccc1	·	0.9	·	6.2	30.1*	-32.6
CC1CCN(CCCNS(=O)(=O)c2cc3c(cc2Br)CCN3C(=O)C2CC2)CC1	·	·	·	·	-0.1	·
O=C(Cc1ccc2cccnc2c1)c1ccc(O)cc1O	13.6	-2.5	-0.9	51.9*	48.1*	-6.0
O[C@H](COc1ccc(OC(F)(F)F)cc1)CN1CCC(C(O)(c2ccccc2)c2ccccc2)CC1	·	·	·	·	24.3	·
Clc1c(-c2ccccc2)nc2ccccn12	-5.6	7.7	-1.4	10.4	-9.9	·
Cc1ccc(CN2CCCCC(NC(=O)c3ccc(COc4ccccc4)cc3)C2=O)cc1 (stereo not given)	·	·	·	·	3.7	·
CCCCC(=O)N(Cc1ccccc1)c1ccccc1C(=O)Nc1cc(OC)ccc1OC	·	·	·	·	10.1	·
Cc1nn(-c2ccccc2)c(=S)n1-c1ccccc1	2.5	2.9	10.2	1.7	8.0	·
Clc1ccccc1-c1nnc(-c2cccnc2)o1	2.2	1.5	4.5	-4.3	3.5	·
CC1S/C(=N/N=C/c2cccc([N+](=O)[O-])c2)NC1=O (stereo not given)	-14.4	1.5	5.5	-0.4	-11.6	·
COc1cc(/C=N/NC(=O)C2=NNC(=O)C2C)ccc1O (stereo not given)	1.0	-0.6	2.4	21.9	0.5	·
COC(=O)C1=C(C)N(Cc2cccc(C(F)(F)F)c2)C(=NCc2cc(OC)c(OC)c(OC)c2)NC1c1cccc(C(F)(F)F)c1 (stereo not given)	·	·	·	·	3.3	·
N#Cc1c(-c2ccccc2)nc(SCC(=O)Nc2ccc(OC(F)(F)Cl)cc2)[nH]c1=O	-9.0	4.1	1.0	8.0	31.1*	16.1
CCOC(=O)N1C(=O)C[C@](Sc2ccc(OC)cc2)(C(=O)N2CCN(c3ncccn3)CC2)[C@H]1c1ccc(OC)cc1	·	·	·	·	0.3	·
CN(C)N1C(N)=C(C#N)C(c2ccc(F)cc2)C2=C1CC(C)(C)CC2=O (stereo not given)	-2.6	0.2	-3.0	0.9	30.3*	-19.1
O=C(O)CN1C(=O)/C(=C\c2ccccc2OCc2ccc(F)cc2)SC1=S	0.3	-0.7	-9.0	6.6	35.1*	6.9
O=C(Nc1c(-c2ccc3c(c2)OCO3)[nH][nH]c1=O)c1cccc(C(F)(F)F)c1	·	0.3	·	·	34.0*	-9.2
Cc1ccc(C(=O)N2CCCC(Nc3ccc(F)cc3)C2)cc1C (stereo not given)	?	-0.5	-1.4	4.7	30.3*	4.3
COc1ccc2c(c1)CCCN2C(=O)C1CCCN(S(=O)(=O)c2ccc(C(C)(C)C)cc2)C1 (stereo not given)	·	·	·	·	9.0	·
CN(C)C1(CNC(=O)Nc2ccccc2)CCCCC1	2.9	1.2	-27.0	-3.7	6.1	·
C#CCNC(=O)C[C@@H]1C[C@@]2(C(=O)OC)CC(C)(C)CC=C2N(CCCCCCCC)C1=O	·	·	·	·	31.0*	8.4
O=C1C=C(O)c2[nH]c(=O)ccc2C1=O	·	1.1	1.3	17.2	95.5*	66.8*
SMILES	Mtb betalactam	Mtb FBA inh	MazF activator	GDH-TPI counter	CCHF vOTU inh-1	CCHF vOTU inh-2
COC(=O)[C@]12C[C@H](CC(=O)N3CCCC3)C(=O)N(Cc3ccco3)C1=C[C@H](C(C)(C)C)O[C@@H]2C	·	·	·	·	1.7	·
CCOC(=O)c1c(C)oc2c1cc(NS(=O)(=O)c1ccc(C(=O)O)cc1)c1ccccc12	-3.4	0.0	16.5	11.9	45.1*	3.5
CCCCCCCC/C=C\CCCCCCCC(=O)NCCc1ccc(O)c(O)c1	6.7	-2.9	-4.7	-10.1	30.5*	26.6
Clc1ccc(C(c2ccc(Cl)cc2)n2cc[n+](CC(OCc3ccc(Cl)cc3Cl)c3ccc(Cl)cc3Cl)c2)cc1 (stereo not given)	100.1	0.8	-136.1	3.4	40.9*	25.2
O=S(=O)(O)c1cc(Cl)cc(N=Nc2ccc(O)cc2O)c1O	·	-9.7	-17.2	12.9	31.3*	7.6
Cc1cccc(C(O)c2ncc(-c3cccc(C(F)(F)F)c3)[nH]2)c1C (stereo not given)	·	1.6	·	-5.8	43.8*	-10.3
CC(C)(C)OC(=O)[C@H](Cc1ccccc1)NC(=O)c1[nH]cnc1C(=O)Nc1cccc(Cl)c1	-6.5	-2.0	0.0	0.5	4.7	·
CCOCCCNC(=O)c1cc2c(=O)n3cccc(C)c3nc2n1C	-1.7	14.7	-29.7	13.7	-13.2	·
O=C(NCCc1ccccc1)OCc1cn(Cc2cccc(Cl)c2)nn1	·	·	·	·	-0.2	·
CCOC(=O)c1cc2c(=Cc3ccc(N(C)C)cc3)c3ccccc3n2[n+]1C	·	-1.4	36.3	20.6	96.5*	78.6*
C=C(C)CSc1nc2sc3c(c2c(=O)n1-c1ccc(C)cc1)CCN(C)C3	·	10.0	3.5	11.4	-6.9	·
COc1cc(CNC(=O)Nc2nc(C(N)Cc3ccc(C(F)(F)F)cc3)cs2)cc(OC)c1OC (stereo not given)	·	-0.2	·	9.8	30.6*	-19.4
CSc1nc(-c2ccco2)nn1S(C)(=O)=O	4.0	0.5	-5.7	-3.9	36.1*	27.9
CCN(C(=O)[C@@H](C1CC1)[C@@H](O)c1ccc(Cl)cc1)c1ccccc1	·	·	·	·	4.7	·
Cc1ccc(OCCN2CCC2(C)C(=O)Nc2ccc3c(c2)OCCO3)cc1 (stereo not given)	·	1.0	·	-0.9	4.3	·
O=C(O)c1ccccc1NS(=O)(=O)c1ccc(NNC(=S)Nc2ccc(OC(F)F)cc2)c([N+](=O)[O-])c1	·	-1.8	-7.2	10.7	69.6*	64.7*
COc1ccc(-n2c(SCc3nc4ccccc4[nH]3)nc3ccccc3c2=O)cc1	·	·	·	·	-0.5	·
O=C1NC(=S)SC1=Cc1ccc2c(c1)OCO2	·	-0.2	-0.9	3.9	2.1	·
O=C1C=CC(=O)c2c(O)c(N3CCN(CCOCCO)CC3)c(Br)c(O)c21	·	-9.7	-7.7	5.0	111.1*	103.6*
Clc1ccc(CN2CCN(N=Cc3ccncc3)CC2)cc1	·	·	·	·	-5.4	·
CC(C)C[C@H](NC(=O)c1[nH]cnc1C(=O)N[C@@H](C)C(=O)OCc1ccccc1)C(=O)OC(C)(C)C	-11.2	2.0	2.4	6.0	30.3*	15.3
